Experimental data published in the supplement of paper PMC6555819.

How the values were obtained:
Assay in all cases: PBM binding z-score (relative to random genomic background probes); higher = stronger binding; sequences stand for … in GC…GCGATTGACAGCGTAGAATGAAGG
[1] = system: FXR:RXRa (NR concentration 270 nM, RXRa partner concentration 90 nM)
Outline: (§1)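 Probes were double-stranded and carried 34-nt variable regions with direct-repeat seeds, single-nucleotide variants, half-site ablations and random human genomic background sequences, printed on custom Agilent 4×180K protein-binding microarrays. Arrays were incubated 1 h with ligand-free nuclear receptor dimers in PBS pH 7.4, 2% milk, 0.02% Triton X-100, 1 mM DTT, 0.2 mg/mL BSA and 0.4 mg/ml salmon testes DNA. Antibodies against each partner (one per run) detected binding, and scanned fluorescence was regression-normalized. Binding z-scores use the random background probes as reference.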

[2] = system: LXRa:RXRa (NR concentration 270 nM, RXRa partner concentration 90 nM)
Outline: as §1

[3] = system: LXRa homodimer (NR concentration 270 nM)
Outline: as §1

[4] = system: LXRb:RXRa (NR concentration 270 nM, RXRa partner concentration 90 nM)
Outline: as §1

[5] = system: LXRb homodimer (NR concentration 270 nM)
Outline: as §1

[6] = system: PPARa:RXRa (NR concentration 270 nM, RXRa partner concentration 90 nM)
Outline: as §1

[7] = system: PPARg:RXRa (NR concentration 180 nM, RXRa partner concentration 90 nM)
Outline: as §1

[8] = system: PPARg:RXRa 270nM:90nM, anti-RXR (NR concentration 270 nM, RXRa partner concentration 90 nM)
Outline: as §1

[9] = system: PPARg:RXRa 30nM:10nM, anti-RXR (NR concentration 30 nM, RXRa partner concentration 10 nM)
Outline: as §1

[10] = system: PPARg:RXRa 90nM:30nM, anti-RXR (NR concentration 90 nM, RXRa partner concentration 30 nM)
Outline: as §1

[11] = system: PPARg:RXRa DBDmut IVT, anti-RXR (DBD mutation: RXRa K156A/R161A, NR concentration 270 nM, RXRa partner concentration 90 nM)
Outline: as §1

[12] = system: PPARg:RXRa IVT, anti-PPARg (NR concentration 270 nM, RXRa partner concentration 90 nM)
Outline: as §1

[13] = system: PPARg DBDmut:RXRa IVT, anti-PPARg (DBD mutation: PPARg1 K132A/R137A, NR concentration 270 nM, RXRa partner concentration 90 nM)
Outline: as §1

[14] = system: PPARg DBDmut IVT, anti-PPARg (DBD mutation: PPARg1 K132A/R137A, NR concentration 270 nM)
Outline: as §1

[15] = system: PPARg homodimer (NR concentration 180 nM)
Outline: as §1

[16] = system: PXR:RXRa (NR concentration 270 nM, RXRa partner concentration 90 nM)
Outline: as §1

[17] = system: PXR homodimer (NR concentration 270 nM)
Outline: as §1

[18] = system: RARa:RXR (NR concentration 270 nM, RXRa partner concentration 90 nM)
Outline: as §1

[19] = system: RARa homodimer (NR concentration 270 nM)
Outline: as §1

[20] = system: RARb:RXRa (NR concentration 270 nM, RXRa partner concentration 90 nM)
Outline: as §1

Sequence	PBM binding z-score [1]	PBM binding z-score [2]	PBM binding z-score [3]	PBM binding z-score [4]	PBM binding z-score [5]	PBM binding z-score [6]	PBM binding z-score [7]	PBM binding z-score [8]	PBM binding z-score [9]	PBM binding z-score [10]	PBM binding z-score [11]	PBM binding z-score [12]	PBM binding z-score [13]	PBM binding z-score [14]	PBM binding z-score [15]	PBM binding z-score [16]	PBM binding z-score [17]	PBM binding z-score [18]	PBM binding z-score [19]	PBM binding z-score [20]
CCTACTGCGCCAAAGGTCATTGATTCCAATGCTC	5.29	5.64	5.34	5.07	1.91	5.47	6.88	7.67	6.56	7.79	1.68	3.77	5.21	1.61	3.34	5.66	2.58	5.78	2.4	4.61
ACAGAAAGGTGATGAAGGTAACTCAGGCTATCAT	0.335	0.618	0.115	0.477	-0.456	1.51	1.02	1.12	0.27	0.787	0.962	1.45	0.665	0.683	0.688	0.335	0.0962	0.91	0.63	1.74
CAAACTAGGTCACAGAGGTCAAAGGCCGTGCGTA	7.21	6.33	6.87	5.9	1.61	6.36	10.5	8.37	7.41	8.58	8.7	8.85	6.92	3.61	5.45	6.54	10.8	7.58	2.81	5.22
CGTCCAAGGTCAGAGAGGTCAGTAAATGCCGAGT	5.8	4.99	3.02	4.55	0.428	4.81	3.48	4.16	1.04	2.7	2.74	3.23	0.177	0.266	4.38	5.96	12	5.41	1.88	5.28
TGAATGAGGTTATAGGATCAGGGAACGTTGCAAA	1.98	1.6	-0.459	1.39	-0.108	3.28	2.06	2.51	1.15	2.08	1.16	2.21	0.833	-0.0124	0.65	1.05	0.148	1.82	0.469	1.48
TCATATAGCTAAAAGGTGAAAGTCGGTGTGGTAA	0.855	1.02	0.0787	1.2	-0.577	2.26	0.863	2.94	3.25	3.08	2.08	0.996	0.333	0.116	0.824	0.793	0.353	1.37	0.703	1.5
CGTCAAAGTTCAACTAAGGTAACGTGAAGCACGC	7.3	6.43	4.57	3.84	1.83	5.09	4.91	5.8	2.35	4.5	0.871	2.2	0.717	0.859	3.36	5.76	4.5	4.34	2.47	5.26
TCTTGTAGATCAATTGAGGTTAAGAAAGTGCGCT	1.19	2.94	0.265	1.56	-0.0639	1.74	-0.433	1.68	2.94	2.2	2.06	1.34	0.476	0.929	0.486	2.84	0.38	1.68	0.164	0.758
GTACCAAGGTGAATAGGCCGTTGATGAGTAGGCG	0.0834	0.126	-0.456	-0.22	-0.582	1.08	0.806	0.724	-0.00292	0.38	1.64	2.14	-0.316	-0.431	0.326	0.0653	-0.287	0.238	0.218	1.36
CCTCGCAGGCCAGGGTCACTCAAGCATTTCGCTT	2.11	1.69	-0.251	2.06	-0.654	3.01	0.19	1.04	-0.771	0.0823	-0.539	0.241	-0.923	-1.57	1.02	2.49	-0.431	3.1	-0.222	2.54
AGTCAAACTTCACTAGGTAACGTAAGATTCAGCT	-0.0326	-0.0348	-0.0758	0.0812	0.248	0.271	0.504	0.268	0.187	0.101	1.97	2.66	0.854	1.24	0.579	-0.238	0.241	-0.00905	-0.136	0.174
CGTCCAAGGTCAGCAGGTCCGTGAAAGCGACGTG	4.81	3.09	-0.42	2.19	-0.0479	4.13	2.24	3.15	0.0631	1.82	2.55	2.38	-0.178	-1.09	1.99	2.47	0.631	3.08	0.18	4.86
CCAACTGGGGCAGAAAGGTTACCATACCATCCGG	0.267	0.782	0.0649	1.12	-0.79	2.53	2.29	2.56	0.915	2.11	3.25	3.34	0.0349	-0.823	0.624	1.1	0.0955	1.98	-0.139	2.03
